{"source": "PubChem BioAssay (NCATS)", "note": "Records with an inconclusive call do not appear. Values without a mark were called inactive. The source made the active and inactive calls. The call rests on the fitted dose curve; in most records, active means well fitted cell-killing curve with a large enough effect; inconclusive means small, poorly fitted or top-dose-only effect, or effect the other way; inactive means no such curve, though single readings can be large or run the other way. Potency means the concentration at half of the fitted maximal effect.", "data": [{"assay": "Viability qHTS for spleen associated tyrosine kinase inhibitor (SYKi) drug resistant MV4-11 cells (AID 1963824); further: nearly all actives have a fitted effect of over 35% in size", "conditions": "SYKi-resistant MV4-11 viability, CellTiter-Glo, 72 h; series mostly up to 45 µM", "in_short": "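CellTiter-Glo luminescence, read 10 min after reagent addition, reports viability after a 72 hr compound exposure. Cells are an MV4-11 line made resistant to SYK inhibition, seeded at 500 per well onto compound-containing plates.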", "values": [{"smiles": "Cc1ccc2c(c1)[C@H]1CN(C)CC[C@H]1N2C(=O)CSc1nnnn1-c1ccc(Cl)cc1", "Potency": "inactive"}, {"smiles": "CO[C@H]1[C@@H](O)[C@@H](C)O[C@@H](O[C@@H]2C=C3C(OC(C)=O)CC4(O)C(CC[C@]5(C)[C@@H](C6=CC(=O)OC6)CC[C@]45O)[C@@]3(C)CC2)[C@@H]1O", "note": "(stereo partly drawn)", "Potency": "76.9 nM (active)"}, {"smiles": "COC1CC(O[C@H]2CC[C@]3(C)C4CC[C@]5(C)[C@@H](C6=CC(=O)OC6)[C@@H](OC(C)=O)C[C@]5(O)C4CC[C@@H]3C2)OC(C)C1O[C@@H]1O[C@H](CO)[C@@H](O)[C@H](O)[C@H]1O", "note": "(stereo partly drawn)", "Potency": "243 nM (active)"}, {"smiles": "C[C@@]12C[C@@H](c3ccoc3)OC(=O)C1CC[C@]1(C)[C@H]2[C@H]2C=C[C@]1(O)C(=O)O2", "note": "(stereo partly drawn)", "Potency": "inactive"}, {"smiles": "COC(=O)[C@@]1(C)C(=O)C=C[C@]2(C)c3c(O)cc(C(C)C)cc3[C@H](O)[C@@H](OC(C)=O)C12", "note": "(stereo partly drawn)", "Potency": "8930 nM (active)"}, {"smiles": "C[C@]12CC[C@H](O[C@@H]3O[C@H](CO)[C@@H](O)[C@H](O)[C@H]3O[C@@H]3O[C@H](CO)[C@@H](O)[C@H](O)[C@H]3O)CC1=CC[C@@H]1[C@@H]2CC[C@]2(C)[C@@H](C3=CC(=O)OC3)CC[C@]12O", "Potency": "4320 nM (active)"}, {"smiles": "CCCCCCn1c(=O)c(C(=O)Nc2ccc(C(=O)OCCC)cc2)c(O)c2ccccc21", "viability, % of control": "83.2% [at 9.25 µM]"}, {"smiles": "COC1CC(OC2CCC3(C=O)C(CCC4C3CCC3(C)C(C5=CC(=O)OC5)CCC43O)C2)OC(C)C1O", "note": "(stereo not drawn)", "Potency": "70.9 nM (active)"}, {"smiles": "COC(=O)C1(C)CCC(=O)C2(C)c3c(O)cc(C(C)C)cc3C(O)C(OC(C)=O)C12", "note": "(stereo not drawn)", "Potency": "inactive"}, {"smiles": "CC(C)C(=O)O[C@H]1[C@@H]2[C@H](C)C(=O)O[C@@H]2C[C@@H](C)[C@@H]2C=CC(=O)[C@]21C", "Potency": "2270 nM (active)"}, {"smiles": "CCCN1CCO[C@H]2c3cc(O)ccc3OC[C@@H]21", "Potency": "inactive"}, {"smiles": "N#CC(OC1OC(COC2OC(CO)C(O)C(O)C2O)C(O)C(O)C1O)c1ccccc1", "note": "(stereo not drawn)", "Potency": "inactive"}, {"smiles": "CCCCCCCCC(=O)NCc1ccc(O)c(OC)c1", "Potency": "inactive"}, {"smiles": "Cc1c(N2C(=O)[C@@H]3[C@H](O)CCN3C2=O)ccc(C#N)c1Cl", "Potency": "inactive"}, {"smiles": "C[C@H]1C(=O)O[C@@H]2CCN3CC=C(COC(=O)[C@](C)(O)[C@]1(C)O)[C@H]23", "Potency": "inactive"}, {"smiles": "CN1CCCCC1Cn1cc(C(=O)c2cc([N+](=O)[O-])ccc2I)c2ccccc21", "note": "(stereo not drawn)", "Potency": "10300 nM (active)"}, {"smiles": "O=C(NCCN1CCC2(CC1)C(=O)NCN2c1cccc(F)c1)c1ccc2ccccc2c1", "Potency": "5800 nM (active)"}, {"smiles": "CCN1C[C@]2(COC(=O)c3ccccc3N3C(=O)C[C@H](C)C3=O)CC[C@H](OC)[C@@]34[C@@H]5C[C@H]6[C@H](OC)[C@@H]5[C@](O)(C[C@@H]6OC)[C@](O)([C@@H](OC)[C@H]23)[C@@H]14", "Potency": "inactive"}, {"smiles": "COC1CC(O[C@H]2CC[C@]3(C=O)C4CC[C@]5(C)[C@@H](C6=CC(=O)OC6)CC[C@]5(O)[C@@H]4CC[C@@H]3C2)OC(C)C1O[C@@H]1O[C@H](CO)[C@@H](O[C@@H]2O[C@H](CO)[C@@H](O)[C@H](O)[C@H]2O)[C@H](O)[C@H]1O", "note": "(stereo partly drawn)", "Potency": "123 nM (active)"}, {"smiles": "CC1=C[C@H]2O[C@@H]3[C@H](O)[C@@H](O)[C@](C)([C@@]2(CO)C[C@@H]1O)[C@]31CO1", "Potency": "731 nM (active)"}, {"smiles": "CC1=CC(=O)[C@@H](O)[C@]2(C)C3[C@@H](O)[C@@H]4OC(=O)[C@@H]([C@H]4C)[C@]3(C)C(=O)C[C@@H]12", "note": "(stereo partly drawn)", "Potency": "1010 nM (active)"}, {"smiles": "COc1ccc(CCNCc2ccc(OC)c3ccccc23)cc1", "Potency": "8200 nM (active)"}, {"smiles": "CC1C/C=C/C(O)C(O)CC/C=C/c2cc(O)cc(O)c2C(=O)O1", "note": "(stereo not drawn)", "Potency": "8050 nM (active)"}, {"smiles": "CO[C@H]1[C@H](O)[C@H](O[C@H]2CC[C@]3(C)C4CC[C@]5(C)[C@H](C6=CC(=O)OC6)CC[C@]5(O)C4CC[C@@H]3C2)O[C@@H](C)[C@@H]1O", "note": "(stereo partly drawn)", "Potency": "11.2 nM (active)"}, {"smiles": "CC(C)(O)/C=C/C(=O)[C@](C)(O)[C@H]1[C@H](O)C[C@@]2(C)[C@@H]3CC=C4[C@@H](C[C@H](O)C(=O)C4(C)C)[C@]3(C)C(=O)C[C@]12C", "Potency": "282 nM (active)"}, {"smiles": "CC1N=C(N)OC1c1ccccc1", "note": "(stereo not drawn)", "Potency": "inactive"}, {"smiles": "CC[C@H](C)[C@H](NC(=O)[C@H]1CCCCN1C)C(=O)N(COC(=O)CC(C)C)[C@H](C[C@@H](OC(C)=O)c1nc(C(=O)N[C@@H](Cc2ccc(O)cc2)C[C@H](C)C(=O)O)cs1)C(C)C", "Potency": "0.4 nM (active)"}, {"smiles": "NC(=O)c1ncn2c1CN=C(c1ccccc1Br)c1cc(F)ccc1-2", "Potency": "inactive"}, {"smiles": "C[C@H]1O[C@@H](n2cnc3c(N)ncnc32)C[C@@H]1O", "Potency": "inactive"}, {"smiles": "COc1ccc2c(c1)[nH]c1c(C)nccc12", "Potency": "14600 nM (active)"}, {"smiles": "Nc1ccn(C[C@@H](CO)OCP(=O)(O)O)c(=O)n1", "viability, % of control": "69.1% [at 9.25 µM]"}, {"smiles": "CC1=CC(=O)[C@@H](O)[C@@]2(C)C1C[C@H]1OC(=O)[C@H](O)[C@@]3(O)[C@@H](C)[C@@H](O)[C@H](O)C2[C@@]13C", "note": "(stereo partly drawn)", "Potency": "1800 nM (active)"}, {"smiles": "CC(C)[C@H]1OC(=O)[C@H](Cc2ccccc2)N(C)C(=O)[C@@H](C(C)C)OC(=O)[C@H](Cc2ccccc2)N(C)C(=O)[C@@H](C(C)C)OC(=O)[C@H](Cc2ccccc2)N(C)C1=O", "Potency": "5440 nM (active)"}, {"smiles": "O=C1CN=C(c2ccccc2Cl)c2cc(Br)ccc2N1", "Potency": "inactive"}, {"smiles": "Clc1cccc(SC2CCNCC2)n1", "Potency": "inactive"}, {"smiles": "COC1CC(O[C@H]2CC[C@@]3(C)C(CCC4C3CC[C@]3(C)C(C5=CC(=O)OC5)CCC43O)C2)OC(C)C1OC1OC(COC2OC(CO)C(O)C(O)C2O)C(O)C(O)C1O", "note": "(stereo partly drawn)", "Potency": "693 nM (active)"}, {"smiles": "C/C=C(\\C)C(=O)O[C@H]1CC2C(=C1C)[C@H]1OC(=O)[C@](C)(O)[C@]1(O)[C@H](OC(=O)CCC)C[C@@]2(C)OC(C)=O", "note": "(stereo partly drawn)", "Potency": "563 nM (active)"}, {"smiles": "C[C@@H]1O[C@@H](OC2CCC3(C=O)C(CCC4C3CCC3(C)C(C5=CC(=O)OC5)C(O)CC43O)C2)[C@H](O)[C@H](O)[C@H]1O[C@@H]1O[C@H](CO)[C@@H](O)[C@H](O)[C@H]1O", "note": "(stereo partly drawn)", "Potency": "1720 nM (active)"}]}]}
